These results are taken from PubChem BioAssay (Tox21).

SMILES strings stand for the structures. Values without a mark were called inactive. Records with an inconclusive call do not appear. The source made the active and inactive calls. Unless noted, the call rests on the fitted dose curve; in most records, active means well fitted curve in the direction sought with a large enough effect in the repeat runs; inconclusive means weak or mixed curves; inactive means no such curve, though single readings can be large; an effect the other way counts as inactive or inconclusive.

Assay [1] is described as follows: qHTS assay to identify small molecule agonists of the sonic hedgehog signaling (Shh) pathway (AID 1259368; calls by dose curve;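 further: NIH/3T3-derived 3T3Gli1-Luc cells carrying a stable Gli1-driven firefly luciferase reporter; series mostly up to about 92 µM; nearly all actives have a fitted effect of over 15% in size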). In outline: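 Read-out: firefly luciferase luminescence from a Gli1 response element reporter stably integrated in NIH/3T3-derived 3T3Gli1-Luc cells, measured 30 min at room temperature after reagent addition. Compound exposure lasted 24 hr at 37 C, 5% CO2.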
(In general: qHTS replaces the single test concentration by a dilution series.)

Assay [2] in a line: qHTS assay to identify small molecule antagonists of the sonic hedgehog signaling (Shh) pathway (AID 1259369; calls by dose curve; further: nearly all actives have a fitted effect of over 45% in size). In outline:
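Luminescence readout: firefly Luc under Gli1 response element in 3T3Gli1-Luc cells (NIH/3T3 clone). Antagonist mode, stimulation by conditioned medium; compound exposure 24hr at 37 C, 5% CO2.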

Assay [3] is described as follows: qHTS assay to identify small molecule agonists of the estrogen receptor beta (ER-beta) signaling pathway - cell viability counter screen (AID 1259380). Further: nearly all actives have a fitted effect of over 30% in size. In outline: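 Luminescence read-out (CellTiter-Glo, 30 min, room temp) taken in the same wells as the beta-lactamase reporter assay; ER-beta-UAS-bla HEK293T cells exposed to DMSO-dissolved compounds for 16 hr at 37C in 2% charcoal-stripped FBS medium.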

Assay [4] is described as follows: qHTS assay to identify small molecule antagonists of the estrogen receptor beta (ER-beta) signaling pathway - cell viability counter screen (AID 1259382). Further: series mostly up to about 92 µM; nearly all actives have a fitted effect of over 55% in size. In outline:
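Luminescent ATP read-out (CellTiter-Glo, 30 min, RT) taken in the same wells as the bla reporter assay. HEK293T ER-beta-UAS-bla cells in 2% charcoal-stripped FBS were exposed to compounds with 1nM E2 for 16 hr at 37C.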

Assay [5] deals with Estrogen receptor (Homo sapiens) (UniProt P03372). Nature of the assay: qHTS assay to identify small molecule agonists of the estrogen receptor alpha (ER-alpha) signaling pathway in the presence of an antagonist (AID 1259383; calls by dose curve; further: nearly all actives have a fitted effect of over 15% in size; further: potency means the concentration at half of the fitted maximal effect; on activation: top concentration of the series differs between compounds). The method, boiled down:
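Luciferase luminescence (ONE-Glo, 30min at room temperature) measured in VM7Luc4E2 cells after 22hr compound exposure at 15 concentrations, with 10.0nM ICI-182,780 final present; cells express endogenous ER-alpha and carry four EREs upstream of luciferase.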

The nature of assay [6]: qHTS assay to identify small molecule agonists of the estrogen receptor alpha (ER-alpha) signaling pathway in the presence of an antagonist - cell viability counter screen (AID 1259386). Further: series mostly up to about 92 µM; nearly all actives have a fitted effect of over 30% in size. The method, boiled down: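 Read-out: CellTiter-Fluor fluorescence after 1hr reagent incubation, measured in the same wells as the luciferase readout. VM7Luc4E2 cells were exposed to 15 compound concentrations with 10.0nM ICI-182,780 for 22hr at 37C.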

Assay [7] is described as follows: qHTS assay to identify small molecule antagonists of the progesterone receptor (PR) signaling pathway - cell viability counter screen (AID 1346798). Further: series mostly up to about 92 µM; nearly all actives have a fitted effect of over 50% in size. The method, boiled down: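 Counter screen for cytotoxicity: viability of PR-UAS-bla HEK293T cells was measured with CellTiter-Glo luminescence following 16 hr compound exposure in the presence of R5020.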
Assay [8] is described as follows: qHTS assay to identify small molecule antagonists of the TGF-beta/Smad signaling pathway - cell viability counter screen (AID 1346824). Further: nearly all actives have a fitted effect of over 50% in size. In outline:
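SBE-bla HEK 293T cells were plated overnight at 37 C, then given compounds in DMSO plus TGF-beta1 (added as 0.25 ng/mL solution) for 5 hr. After the bla read, CellTiter-Glo was added to the same wells and luminescence read after 30 min at room temperature.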

Assay [9] is described as follows: qHTS assay to identify small molecule agonists of the TGF-beta/Smad signaling pathway - cell viability counter screen (AID 1346829). Further: top concentration of the series differs between compounds; nearly all actives have a fitted effect of over 45% in size. In outline:
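In parallel with the Smad reporter read, viability of HEK 293T cells stably carrying SBE-bla is quantified by ATP luminescence following 5 hr compound treatment.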

Assay [10] is described as follows: qHTS assay to identify small molecule agonists of the TGF-beta/Smad signaling pathway (AID 1346859; active means well fitted activation curve with a large enough effect in the signal ratio in the repeat runs, not every such curve was filed as active; the % refers to the signal ratio; further: series mostly up to about 77 µM). In outline: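 Reporter line: HEK 293T with stably integrated SBE-controlled beta-lactamase. Compound exposure lasts 5 hr at 37 C and 5% CO2; substrate loading follows for 2 hr at room temperature, with emission read at 460 and 530 nm.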
Assay [11] has as its target Thyrotropin-releasing hormone receptor (Homo sapiens) (UniProt P34981). Nature of the assay: qHTS assay to identify small molecule antagonists of the thyrotropin-releasing hormone receptor (TRHR) signaling pathway (AID 1346877; active means well fitted inhibition curve with a large enough effect in the repeat runs, not every such curve was filed as active; further: series mostly up to about 51 µM). The method, boiled down: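 HEK293/TRHR cells, 18 h, 37 °C; Ca2+ dye 2 h; cpd 5 min RT; TRH 1 nM final; fluorescence read 3 min, 1 s intervals; 15 concs, triplicate.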

The target of assay [12] is Estrogen receptor beta (Homo sapiens) (UniProt Q92731). The assay is described as follows: qHTS assay to identify small molecule agonists of the estrogen receptor beta (ER-beta) signaling pathway (AID 1259377; active means well fitted activation curve with a large enough effect in the signal ratio in the repeat runs, not every such curve was filed as active; the % refers to the signal ratio). The method, boiled down: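 Agonist mode cell assay in GripTite HEK293T cells expressing an ER-beta fusion that drives beta-lactamase from an Upstream Activator Sequence; 16 hr compound exposure at 37C, then 2 h LiveBLAzer B/G FRET substrate at room temperature, fluorescence read-out.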
Chain of Estrogen receptor beta (Homo sapiens) (Q92731 whole entry, looked up, the tested form may be a part): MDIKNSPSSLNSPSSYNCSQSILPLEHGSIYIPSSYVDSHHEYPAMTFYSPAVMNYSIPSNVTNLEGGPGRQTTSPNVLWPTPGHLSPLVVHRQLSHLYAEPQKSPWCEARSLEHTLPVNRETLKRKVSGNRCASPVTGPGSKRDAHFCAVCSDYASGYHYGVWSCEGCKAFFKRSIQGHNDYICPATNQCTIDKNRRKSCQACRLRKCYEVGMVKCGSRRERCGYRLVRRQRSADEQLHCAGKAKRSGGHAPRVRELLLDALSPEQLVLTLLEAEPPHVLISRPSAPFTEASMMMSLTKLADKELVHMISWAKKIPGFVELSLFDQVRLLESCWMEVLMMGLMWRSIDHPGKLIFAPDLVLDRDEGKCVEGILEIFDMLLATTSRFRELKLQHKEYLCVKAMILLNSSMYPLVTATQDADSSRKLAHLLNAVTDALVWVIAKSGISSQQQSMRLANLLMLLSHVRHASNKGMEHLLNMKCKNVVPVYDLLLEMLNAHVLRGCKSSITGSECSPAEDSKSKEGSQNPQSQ

Assay [13] shares this target. Nature of the assay: qHTS assay to identify small molecule antagonists of the estrogen receptor beta (ER-beta) signaling pathway (AID 1259378; active means well fitted inhibition curve with a large enough effect in the signal ratio in the repeat runs, not every such curve was filed as active; the % refers to the signal ratio). The method, boiled down:
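ER-beta-UAS-bla HEK293T (GripTite) cells in 2% charcoal-stripped FBS medium were preincubated 6 hr at 37C, dosed with compound, then stimulated with 1 nM E2 (final) for 16 hr; beta-lactamase reporter read by B/G FRET fluorescence after 2 hr substrate loading.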

The nature of assay [14]: qHTS assay to identify small molecule agonists of the androgen receptor (AR) signaling pathway in the presence of an antagonist - cell viability counter screen (AID 1259379).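 Further: MDA-kb2 human breast cancer cells carrying an MMTV luciferase reporter; series mostly up to about 92 µM; nearly all actives have a fitted effect of over 25% in size.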 In outline:
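Viability counter screen: CellTiter-Fluor fluorescence, measured in the same wells as the luciferase read-out. MDA-kb2 cells, 3,000/well, with nilutamide at 3.0uM final and compounds at 15 concentrations, 16 hr at 37C, 0% CO2.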

For assay [15], the target named is Androgen receptor (Homo sapiens) (UniProt P10275). Nature of the assay: qHTS assay to identify small molecule agonists of the androgen receptor (AR) signaling pathway in the presence of an antagonist (AID 1259381; calls by dose curve; further: nearly all actives have a fitted effect of over 15% in size). In outline: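 Luciferase read-out (ONE-Glo, 30min room temperature) in MDA-kb2 MMTV-reporter cells; agonist mode run in presence of AR antagonist nilutamide, 3.0uM final. Compounds tested as 15-point series, 16hr exposure at 37C, 0% CO2.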
Chain of Androgen receptor (Homo sapiens) (P10275 whole entry, looked up): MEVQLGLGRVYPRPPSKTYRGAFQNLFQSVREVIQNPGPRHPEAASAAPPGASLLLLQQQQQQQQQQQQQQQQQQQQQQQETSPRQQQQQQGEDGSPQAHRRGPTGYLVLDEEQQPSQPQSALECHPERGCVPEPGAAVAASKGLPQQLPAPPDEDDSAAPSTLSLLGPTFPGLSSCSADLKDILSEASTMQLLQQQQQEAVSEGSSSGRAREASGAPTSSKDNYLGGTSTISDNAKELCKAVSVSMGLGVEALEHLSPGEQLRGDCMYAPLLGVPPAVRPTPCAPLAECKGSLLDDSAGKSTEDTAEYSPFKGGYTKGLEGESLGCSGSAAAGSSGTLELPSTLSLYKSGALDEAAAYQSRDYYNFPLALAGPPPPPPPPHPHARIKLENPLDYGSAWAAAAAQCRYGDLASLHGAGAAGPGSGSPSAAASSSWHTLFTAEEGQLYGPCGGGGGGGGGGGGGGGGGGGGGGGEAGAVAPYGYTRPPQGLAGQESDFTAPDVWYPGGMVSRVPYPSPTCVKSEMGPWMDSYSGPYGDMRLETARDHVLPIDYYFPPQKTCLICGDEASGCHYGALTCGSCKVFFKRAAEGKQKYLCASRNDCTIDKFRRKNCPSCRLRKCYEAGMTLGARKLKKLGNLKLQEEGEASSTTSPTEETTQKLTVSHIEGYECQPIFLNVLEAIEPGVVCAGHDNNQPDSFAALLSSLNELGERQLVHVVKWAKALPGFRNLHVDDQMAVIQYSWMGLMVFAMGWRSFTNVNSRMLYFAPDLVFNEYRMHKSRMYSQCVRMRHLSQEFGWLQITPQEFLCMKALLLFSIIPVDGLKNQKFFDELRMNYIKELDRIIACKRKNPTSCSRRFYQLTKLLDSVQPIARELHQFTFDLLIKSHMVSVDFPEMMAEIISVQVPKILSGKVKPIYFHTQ

Assay [16] is described as follows: qHTS assay to identify small molecule agonists or antagonists of the thyroid stimulating hormone receptor (TSHR) signaling pathway - wild type cell line counter screen (AID 1259384; calls by dose curve). In outline: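 Wild-type HEK293 cells were plated 18 h at 37 C/5% CO2, pin-dosed with compound plus Ro20-1724 medium, held 30 min at room temperature, then given cAMP-d2 and anti-cAMP-cryptate; fluorescence was read after 1 h. Fifteen concentrations, triplicate.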

The target in assay [17] is Thyrotropin receptor (Homo sapiens) (UniProt P16473). Nature of the assay: qHTS assay to identify small molecule antagonists of the thyroid stimulating hormone receptor (TSHR) signaling pathway (AID 1259385; calls by dose curve; further: nearly all actives have a fitted effect of over 20% in size). The method, boiled down:
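TSHR-HEK293 cells were plated and held 18 h at 37C/5% CO2, then given compound plus Ro20-1724 and stimulated with TSH at 1.5 ng/mL final. After 30 min at room temperature, cAMP was detected with cAMP-d2/anti-cAMP-cryptate (1 h) by fluorescence.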

Assay [18] has as its target Progesterone receptor (Homo sapiens) (UniProt P06401). Nature of the assay: qHTS assay to identify small molecule agonists of the progesterone receptor (PR) signaling pathway (AID 1346784; calls by dose curve; further: nearly all actives have a fitted effect of over 30% in size). In outline:
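Cells (PR-UAS-bla HEK 293T, GripTite) were plated in assay medium containing 2% charcoal-stripped FBS and incubated 6 hr. Test compounds in DMSO were added for 16 hr at 37C. FRET substrate was then loaded for 2 hr at room temperature before fluorescence reading.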

Assay [19] is described as follows: qHTS assay to identify small molecule agonists of the progesterone receptor (PR) signaling pathway - cell viability counter screen (AID 1346799; calls by dose curve; further: nearly all actives have a fitted effect of over 45% in size). The method, boiled down:
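Cells (PR-UAS-bla HEK293T) are plated at 3,000/well in 2% charcoal-stripped FBS medium, rested 6 hr, dosed and incubated 16 hr at 37C. CellTiter-Glo is then added and luminescence measured after 30 min at room temperature.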

For assay [20], the target named is Progesterone receptor (Homo sapiens) (UniProt P06401). The assay is described as follows: qHTS assay to identify small molecule antagonists of the progesterone receptor (PR) signaling pathway (AID 1346795; active means well fitted inhibition curve with a large enough effect in the signal ratio in the repeat runs, not every such curve was filed as active; the % refers to the signal ratio). In outline:
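Antagonist mode: compounds tested against 1 nM (final) promegestone stimulation in HEK293T cells expressing PR-UAS-bla reporter, 16 hr at 37C, 5% CO2; beta-lactamase activity detected via B/G FRET substrate after 2 hr at room temperature.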
On the % scale 0 is the no-effect control and ±100 the full control effect.

Chain of Thyrotropin-releasing hormone receptor (Homo sapiens) (P34981 whole entry, looked up): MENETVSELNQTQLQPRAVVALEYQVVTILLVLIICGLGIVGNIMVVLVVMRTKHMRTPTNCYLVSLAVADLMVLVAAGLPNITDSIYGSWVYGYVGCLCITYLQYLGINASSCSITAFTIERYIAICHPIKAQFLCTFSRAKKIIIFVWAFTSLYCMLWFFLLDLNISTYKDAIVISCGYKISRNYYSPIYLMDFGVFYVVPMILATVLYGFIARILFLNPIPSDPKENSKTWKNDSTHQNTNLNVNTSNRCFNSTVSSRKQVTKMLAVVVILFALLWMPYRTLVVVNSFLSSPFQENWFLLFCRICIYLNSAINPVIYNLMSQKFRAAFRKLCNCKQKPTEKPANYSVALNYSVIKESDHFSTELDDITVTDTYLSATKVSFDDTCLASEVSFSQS
Chain of Estrogen receptor (Homo sapiens) (P03372 whole entry, looked up): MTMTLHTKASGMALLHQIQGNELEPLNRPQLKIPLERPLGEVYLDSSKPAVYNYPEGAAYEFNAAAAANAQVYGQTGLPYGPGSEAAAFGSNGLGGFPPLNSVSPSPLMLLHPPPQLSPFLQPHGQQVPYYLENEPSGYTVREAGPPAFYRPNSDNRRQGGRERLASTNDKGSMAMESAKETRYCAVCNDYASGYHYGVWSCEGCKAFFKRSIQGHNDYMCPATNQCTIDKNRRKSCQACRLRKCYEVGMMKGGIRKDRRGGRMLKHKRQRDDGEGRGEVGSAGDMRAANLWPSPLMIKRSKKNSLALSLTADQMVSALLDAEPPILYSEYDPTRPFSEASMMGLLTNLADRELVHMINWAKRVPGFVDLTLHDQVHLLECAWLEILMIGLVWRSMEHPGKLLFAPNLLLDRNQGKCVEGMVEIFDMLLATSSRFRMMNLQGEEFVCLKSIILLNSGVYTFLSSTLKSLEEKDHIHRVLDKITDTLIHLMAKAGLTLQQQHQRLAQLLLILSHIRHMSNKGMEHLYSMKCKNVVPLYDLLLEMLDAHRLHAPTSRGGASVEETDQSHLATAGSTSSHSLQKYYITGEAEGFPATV
Chain of Thyrotropin receptor (Homo sapiens) (P16473 whole entry, looked up): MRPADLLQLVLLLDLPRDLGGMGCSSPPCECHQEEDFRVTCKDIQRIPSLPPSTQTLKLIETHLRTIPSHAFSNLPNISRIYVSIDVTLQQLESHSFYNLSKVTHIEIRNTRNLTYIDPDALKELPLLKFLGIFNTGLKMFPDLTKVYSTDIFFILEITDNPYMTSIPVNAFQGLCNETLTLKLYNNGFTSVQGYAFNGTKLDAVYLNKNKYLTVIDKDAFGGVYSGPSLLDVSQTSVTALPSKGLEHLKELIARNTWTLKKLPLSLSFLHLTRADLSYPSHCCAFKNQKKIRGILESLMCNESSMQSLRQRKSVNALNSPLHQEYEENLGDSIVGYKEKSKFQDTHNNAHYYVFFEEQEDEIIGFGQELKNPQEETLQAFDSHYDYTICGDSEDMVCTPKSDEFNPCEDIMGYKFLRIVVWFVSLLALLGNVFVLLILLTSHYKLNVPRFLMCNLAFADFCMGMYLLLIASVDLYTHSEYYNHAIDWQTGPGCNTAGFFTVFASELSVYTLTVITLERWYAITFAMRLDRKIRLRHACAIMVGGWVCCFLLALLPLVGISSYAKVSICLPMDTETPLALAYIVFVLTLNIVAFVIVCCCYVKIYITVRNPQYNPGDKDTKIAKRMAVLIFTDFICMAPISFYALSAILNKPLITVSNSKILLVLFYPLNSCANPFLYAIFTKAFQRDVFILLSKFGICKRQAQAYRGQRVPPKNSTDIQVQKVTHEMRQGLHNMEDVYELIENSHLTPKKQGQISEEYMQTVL
Chain of Progesterone receptor (Homo sapiens) (P06401 whole entry, looked up): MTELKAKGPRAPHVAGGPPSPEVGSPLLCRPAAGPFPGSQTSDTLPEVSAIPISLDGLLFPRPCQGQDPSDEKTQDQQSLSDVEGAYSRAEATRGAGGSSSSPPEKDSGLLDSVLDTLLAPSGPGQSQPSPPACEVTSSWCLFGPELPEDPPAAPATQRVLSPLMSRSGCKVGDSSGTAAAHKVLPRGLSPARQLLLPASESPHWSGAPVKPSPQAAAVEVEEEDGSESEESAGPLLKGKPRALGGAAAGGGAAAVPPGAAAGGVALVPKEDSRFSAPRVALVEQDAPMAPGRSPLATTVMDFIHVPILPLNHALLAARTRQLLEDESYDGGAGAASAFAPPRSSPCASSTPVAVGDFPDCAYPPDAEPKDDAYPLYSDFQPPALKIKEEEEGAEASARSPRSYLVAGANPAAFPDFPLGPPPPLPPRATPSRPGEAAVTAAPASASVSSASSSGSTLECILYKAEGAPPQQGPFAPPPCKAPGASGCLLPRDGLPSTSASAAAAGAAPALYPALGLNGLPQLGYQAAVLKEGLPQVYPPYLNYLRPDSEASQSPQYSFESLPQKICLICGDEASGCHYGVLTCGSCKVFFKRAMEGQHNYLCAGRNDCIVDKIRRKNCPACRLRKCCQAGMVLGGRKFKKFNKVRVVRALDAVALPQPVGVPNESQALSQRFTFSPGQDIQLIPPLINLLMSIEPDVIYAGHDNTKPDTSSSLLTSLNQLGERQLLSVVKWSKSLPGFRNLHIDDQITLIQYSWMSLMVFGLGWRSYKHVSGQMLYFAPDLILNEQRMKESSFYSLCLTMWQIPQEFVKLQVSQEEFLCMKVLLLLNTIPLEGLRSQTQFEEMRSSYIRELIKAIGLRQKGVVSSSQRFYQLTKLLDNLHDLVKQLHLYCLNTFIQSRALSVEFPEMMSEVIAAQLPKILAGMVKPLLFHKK

On to `c1ccc(-c2ccc(-c3ccccc3)cc2)cc1`, for which the activity change in assay [1] was 4.66% [at 18.9 µM, active compounds read high]. Also, the activity change, negative = inhibition in assay [2] was 32.6% [at 19 µM]. The activity change, negative = cytotoxicity was 0.175% [at 19 µM] in assay [3]; -1.89% [at 19 µM] in assay [4]; 0.383% [at 19 µM] in [6]; 3.71% [at 18.9 µM] in assay [7]; -3.25% [at 15.8 µM] in assay [9]. In assay [5], the Potency is 629 nM (active). In assay [8], the viability change, negative = cytotoxic is -15.2% [at 15.8 µM]. In addition, the activation in assay [10] is 0.211% [at 15.8 µM]. Besides, in [11], the activity, negative = inhibition was -0.349% [at 10.5 µM].

For `FC(F)(Cl)C(F)(Cl)Cl`, the Potency entry in assay [1], in [12], in [13], in [14], in assay [15] and in [4] was “inactive” throughout. Also, the Potency result in assay [5], in [17], in assay [6], in assay [18], in [7] and in assay [19] was “inactive” throughout. The result in [16], in assay [8], in [9], in assay [10] and in assay [11] was inactive.

As for `[O-][n+]1ccc(Cl)cc1`, the Potency result in [1], in [2], in assay [4], in [6], in [18] and in [20] was “inactive” throughout. Besides, the Potency entry in [7] and in [19] was “inactive” throughout. Moreover, the call in assay [8], in [9] and in assay [10] was inactive.

Take `Clc1cc(Cl)c2c(c1)N=C1CCCCCN1C2`: the Potency result in [1], in assay [2], in [14], in assay [4], in assay [5] and in assay [17] was “inactive” throughout. Also, the Potency entry in assay [18], in assay [7] and in assay [19] was “inactive” in each case. Also, the result in assay [8], in assay [9] and in [11] was inactive.

Regarding `FC1(F)C(F)(F)C(F)(F)C2(F)C(F)(C1(F)F)C(F)(F)C(F)(F)C1(F)C(F)(F)C(F)(F)C(F)(F)C(F)(F)C12F` (configuration not stated), the Potency entry in assay [1], in [12], in [13], in [14], in assay [3] and in [4] was “inactive” in each case. In addition, the Potency result in assay [17], in [6], in assay [18], in [20] and in assay [7] was “inactive” in each case. The molecule was called inactive in [16], in assay [8], in assay [9] and in assay [10].

Regarding `C[C@H]1C[C@H]2[C@@H]3CCC4=CC(=O)C=C[C@]4(C)[C@@]3(F)[C@@H](O)C[C@]2(C)[C@@]1(O)C(=O)COP(=O)(O)O`, the Potency result in [1], in assay [12], in assay [13], in assay [14], in [3] and in assay [4] was “inactive” in each case. In addition, the Potency entry in assay [5], in [17], in assay [6], in assay [18], in [7] and in assay [19] was “inactive” throughout. Besides, the molecule was classed as inactive in assay [16], in [8], in [10] and in assay [11].
